# According to PubChem BioAssay (NCI):
# Compounds without any hit were thinned out: in the full panel of roughly 83,000, 20% have a hit.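 How to read the values: 0–100, growth inhibition (40 = 60% inhibited); 0, no net growth; -100 to 0, cell death (-40 = 40% of starting cells died; -100 = all dead).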 Values without a mark were called inactive. Active and inactive are the calls of the source. How the source made its calls: active means growth percent below 10; inactive means the rest.
# Test system: KM12 colon
# Assay: NCI-60 one-dose screen, 48 h (100 = growth as untreated, 0 = no growth, -100 = all killed)
# Details: 10 µM unless noted
row,SMILES,growth
1,COc1cc(-c2csc(NC(=O)Nc3ccc(C(F)(F)F)cc3)n2)cc(OC)c1OC,7.27% (active)
2,Cc1c(Cl)cccc1NC(=O)c1sc2nc3c(cc2c1N)COCC3,31.8%
3,CCN(CC)CC#CCOC(=O)[C@]1(C)CCC[C@]2(C)[C@H]3C[C@H]4C(C(C)C)=C[C@]3(CC[C@H]21)[C@@H]1C(=O)CCC(=O)[C@@H]14,51.9%
4,CC(C)(C)c1nn(-c2ccccc2)c2c1COCN2Cc1ccc(Cl)cc1,86.4%
5,O=C(Nc1nc2ccc(C(F)(F)F)cc2s1)c1cc(Cl)ccc1O,8.91% (active)
